The panel holds about 83,000 compounds, 20% with a hit somewhere; the sample as a whole holds those more often.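 A percent growth of 40 corresponds to 60% growth inhibition; 0 means no net growth; -100 means all cells died. Active threshold: below 10.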 Unmarked numbers belong to inactive results. The source made the active and inactive calls.
Tests used:
Assay in all cases: NCI-60 one-dose screen, 48 h (100 = growth as untreated, 0 = no growth, -100 = all killed)
Settings in all cases: 10 µM
HCT-15 colon = tested on: HCT-15 colon
HT29 colon = tested on: HT29 colon
SNB-75 CNS = tested on: SNB-75 CNS
SNB-19 CNS = tested on: SNB-19 CNS
U251 CNS = tested on: U251 CNS
PC-3 prostate = tested on: PC-3 prostate
SK-MEL-5 melanoma = tested on: SK-MEL-5 melanoma
UACC-62 melanoma = tested on: UACC-62 melanoma
LOX IMVI melanoma = tested on: LOX IMVI melanoma
SK-MEL-28 melanoma = tested on: SK-MEL-28 melanoma

Row | Compound | growth (HCT-15 colon) | growth (HT29 colon) | growth (SNB-75 CNS) | growth (SNB-19 CNS) | growth (U251 CNS) | growth (PC-3 prostate) | growth (SK-MEL-5 melanoma) | growth (UACC-62 melanoma) | growth (LOX IMVI melanoma) | growth (SK-MEL-28 melanoma)
1 | CC[C@@]1(O)C(=O)OCc2c1cc1n(c2=O)Cc2c-1nc1cc(F)c(C)c3c1c2[C@@H](N)CC3 | 5.44% (active) | -11.1% (active) | -26.1% (active) | 1.87% (active) | -42.1% (active) | 22.5% | -78.4% (active) | -78.1% (active) | -74.2% (active) | -15.7% (active)
2 | Cc1cccc2cc(-c3cc(-c4ccccc4)nc(=S)[nH]3)c(Cl)nc12 | 53.2% | 86.5% | 103% | 82.2% | 99.1% | 72.5% | 23.6% | 37.5% | 66.9% | 59.8%
3 | COc1ccc2[nH]c(=O)c(CSc3nccc(-c4ccc(Cl)cc4)n3)cc2c1 | 36.3% | 33.9% | -11.5% (active) | 40.5% | 13% | 29.3% | 44.8% | 37.9% | 27.9% | 45.3%
4 | CN(C)c1cccc2c(S(=O)(=O)Nc3cccc(-c4csc(NC(=O)CCCCCN5CCN(c6cc7c(cc6F)C(=O)N(C6CCC(=O)NC6=O)C7=O)CC5)n4)c3)cccc12 (stereo not given) | 77.9% | 92.3% | 60.5% | 92.8% | 94.4% | 78.5% | 60.2% | 83.1% | 91.8% | 104%
5 | O=C(c1ccc(Cl)cc1)C1[C@H](c2ccc(Br)cc2)[C@@H](c2ccccc2)NC12C(=O)Nc1ccccc12 (stereo not given in full) | -2.63% (active) | -52.2% (active) | 15% | 15.9% | -6.22% (active) | 5.16% (active) | -23.2% (active) | -60.6% (active) | -100% (active) | -32.7% (active)
6 | CC1(c2ccccc2)NC(=O)N(CC(=O)Nc2ccc(C(=O)/C=C/C=C/c3ccccc3)cc2)C1=O (stereo not given) | 12.8% | 25.4% | 54.9% | 61.6% | 14.7% | 36.4% | 51.6% | 43.1% | 26% | 70.9%
7 | CC1(C)CC[C@]23CC[C@]4(C)[C@H](CC[C@@H]5[C@@]6(C)CC[C@H](N)C(C)(C)[C@@H]6CC[C@]54C)[C@H]2[C@H]1OC3=O | -91.7% (active) | -66.7% (active) | -75.3% (active) | -98.7% (active) | -88.9% (active) | -57.5% (active) | -100% (active) | -96.1% (active) | -98.9% (active) | -100% (active)
8 | CC(=O)c1ccc(Nc2nc(SC(C)C)nc(-c3ccccc3)c2C#N)cc1 | 48.7% | 48.1% | 42.3% | -20% (active) | 10.2% | 71.9% | 38.1% | 77.9% | 0.768% (active) | 31.3%
9 | C/C(=C\CC/C=C(\C)CC/C=C(\C)CC[C@@H](O)C(C)(C)O)CC/C=C(\C)CC[C@@H](O)C(C)(C)O | 21.1% | -67% (active) | 70.2% | 61.4% | 33.2% | 7.84% (active) | -16.3% (active) | 46.2% | 28.7% | 38%
10 | CC(=O)c1ccc(NC(=O)NCn2c(=O)[nH]c3ccccc3c2=O)cc1 | 101% | 105% | 99.9% | 90.4% | 86.7% | 86.9% | 96.8% | 81.1% | 92.8% | 103%
11 | NC1=NC(c2ccccc2Cl)N=C(Nc2nn[nH]n2)N1 (stereo not given) | 103% | 115% | 95.2% | 99.6% | 97.5% | 103% | 98% | 94.1% | 94.2% | 124%
12 | CN1C/C(=C\c2ccc(O)cc2O)c2[o+]c3cc(O)ccc3cc2C1 | 21.9% | 44.4% | 60.5% | 42.1% | 14% | 65.8% | 57.9% | 47.5% | -66.7% (active) | 17.3%
13 | CN1CCN(c2ccc(Nc3nc(N4CCN(S(=O)(=O)c5ccc(F)cc5)CC4)c4sccc4n3)cc2)CC1 | -79.8% (active) | -63.1% (active) | -97.9% (active) | -98.1% (active) | -98.5% (active) | -18.4% (active) | -100% (active) | -93.3% (active) | -91.7% (active) | -95.4% (active)
14 | COc1ccc(/C(CSc2nnc(-c3c[nH]c4ccccc34)n2-c2ccccc2)=N/O)cc1 | 15.3% | 32% | 63.3% | 40.3% | 39.4% | 23.1% | -10.2% (active) | 31.4% | -78.2% (active) | 37.4%
15 | Cc1ccc(CSc2nc(Cl)c(C#N)c(-c3ccc(F)cc3)n2)cc1 | 54.4% | 38.4% | 126% | 89.3% | 68.8% | 42.6% | 77.6% | 77.2% | 85.8% | 93.9%
16 | Cc1ccc(-c2nc(Nc3ccc(S(N)(=O)=O)cc3)c3ccccc3n2)cc1 | 1.3% (active) | 14.6% | 87.6% | 60.6% | 49.7% | 39.5% | 74.4% | 78.5% | -71.5% (active) | 75.8%
